Results: PubChem BioAssay

Each molecule was assayed against Left-right determination factor 2 (Homo sapiens) (UniProt O00292) (assay: small molecules binding LEFTY2 protein – biochemical, small-molecule microarray, 635 nm fluorescence scan, primary screen (AID 1110)). Details: higher = more signal.
Chain of Left-right determination factor 2 (Homo sapiens) (O00292 whole entry, looked up): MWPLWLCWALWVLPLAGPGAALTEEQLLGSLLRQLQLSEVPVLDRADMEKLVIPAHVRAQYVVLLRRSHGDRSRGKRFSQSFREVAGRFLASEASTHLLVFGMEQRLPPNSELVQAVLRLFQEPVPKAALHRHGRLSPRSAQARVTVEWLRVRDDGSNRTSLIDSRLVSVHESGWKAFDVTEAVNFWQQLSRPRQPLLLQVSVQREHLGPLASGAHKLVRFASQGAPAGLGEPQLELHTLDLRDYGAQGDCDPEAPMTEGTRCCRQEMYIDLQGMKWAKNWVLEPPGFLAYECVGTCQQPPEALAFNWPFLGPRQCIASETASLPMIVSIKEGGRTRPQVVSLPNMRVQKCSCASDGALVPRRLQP

| Compound | composite z-score |
| --- | --- |
| C[C@]1(C(=O)NCc2ccccc2)c2ccccc2C(=O)N(Cc2cc(C(F)(F)F)cc(C(F)(F)F)c2)[C@H]1c1ccc(CO)cc1 | 0.159 |
| C=C(COC)/C(=C/C[C@@H](OC(C)=O)c1cccc(OCCO)c1)c1cc(C(=O)OC)ccc1OC | -0.357 |
| COC(=O)[C@H]1[C@@H]2COc3ccccc3[C@H]2N[C@H]1C(=O)OC | 0.362 |
| CCc1cccc(NC(=O)O[C@H]2[C@H](OC(=O)Nc3ccccc3)[C@@H](OC(=O)Nc3ccccc3)[C@@H](OC)O[C@@H]2CO)c1 | 0.273 |
| C=CCN1C(=O)[C@]2(O[C@H](CCn3cc(CCO)nn3)[C@@H]([Si](C)(C)c3ccc(OC)cc3)[C@@H]2C)c2cc(NC(=O)c3ccc(OC)cc3)ccc21 | 0.774 |
| C=C(COC)/C(=C/C[C@H](OC(C)=O)c1ccc(OCCO)cc1)c1cnc2ccccc2c1 | 0.523 |
| [N-]=[N+]=NCc1ccccc1C[C@]1(C(=O)N2CCCCC2)N=C(c2ccc(OCCCO)cc2)O[C@H]1c1ccccc1CN=[N+]=[N-] | -0.406 |
| CO[C@H]1O[C@H](CO)[C@@H](OC(=O)Nc2ccccc2)[C@H](OC(=O)Nc2ccc3c(c2)OCO3)[C@@H]1OC(=O)Nc1ccc2c(c1)OCO2 | -0.244 |
| CCOC(=O)C1=C[C@@H](c2ccccc2)N(S(=O)(=O)c2ccc(C)cc2)[C@H]1c1ccc(F)cc1 | 0.446 |
| CCCC=C(CCC)[C@@H](NC(=O)c1ccc(C(F)(F)F)cc1)c1ccccc1 | -0.0957 |
| COC(=O)C[C@H]1O[C@]2(C(=O)N(Cc3ccccc3)c3ccc(I)cc32)[C@@H](C)[C@@H]1[Si](C)(C)c1ccc(OC)cc1 | -0.0651 |
